This is an account of results in PubChem BioAssay (NCATS).

Values without a mark were called inactive. Results filed as inconclusive are left out. The source made the active and inactive calls. Unless noted, calls follow the shape of the dose curve; as a rule, active = well fitted curve in either direction with a large enough effect (not every such curve was filed as active); inconclusive = small, poorly fitted or top-dose-only effect, or another doubt; inactive = flat fitted curve, though single readings scatter.

Test [1] deals with Lysosomal acid glucosylceramidase (Homo sapiens) (UniProt P04062). Description: Glucocerebrosidase-p2 (AID 348; in the data active = potency below about 10 µM; also: potency is read from the fitted curve at half-maximal effect). The note with it: purified GBA, blue fluorogenic substrate, 40 min. Summed up:
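Normal human glucocerebrosidase (0.2 nM) with blue fluorogenic substrate (80 uM final) in citrate/phosphate pH 5.9 with 10mM sodium taurocholate, 0.01% tween-20; 40 min RT, NaOH/glycine stop; fluorescence Ex 365/Em 440; AC50 from a titration from 0.6 nM upwards.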

Test [2] is described as follows: AP1 Signaling Pathway (AID 357).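 Also: ME-180 reporter cells stimulated with EGF at its EC50 level; % is scaled to controls: 0 for no effect and ±100 for the full control effect.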 The note with it: ME-180 AP-1-bla reporter, EGF-induced, beta-lactamase ratio, 5 h; at 7.69 µM (top of the series) unless noted. Summed up:
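Cells are seeded overnight, exposed to compound titrations and an EC50 level of EGF for 5 hours at 37 °C, then loaded with CCF4 dye for 2.5 hours. Beta-lactamase activity under the AP-1 element is read as a blue/green ratio.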

In test [3] the target is Cytochrome P450 1A2 (Homo sapiens) (UniProt P05177). Description: p450-cyp1a2 (AID 410; calls by dose curve; also: potency is read from the fitted curve at half-maximal effect;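 as to activity change, negative = inhibition: -100% = full effect of reference inhibitor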). The note with it: recombinant CYP1A2, luciferin-ME demethylation, luminescence; series mostly up to 57 µM. The method, boiled down:
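Luminescent demethylation readout: Luciferin-ME (100uM, equal to Km) turned over by 20nM CYP1A2 for 60 min at room temperature after NADPH regeneration addition, following 10 min compound preincubation. Normalization used 57 uM furafylline as full inhibition.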

Test [4] is described as follows: NFAT Signaling Pathway (AID 444).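 Also: carbachol stimulus at about its EC50 of 1 µM final; % is scaled to controls: 0 for no effect and ±100 for the full control effect.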 The note with it: Jurkat NFAT-bla M1, carbachol, beta-lactamase ratio, 5 h; at 7.69 µM (top of the series) unless noted. The method, boiled down: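 Jurkat cells carrying an NFAT-driven β-lactamase reporter and co-transfected muscarinic M1 receptor were treated with compound plus carbachol (1 uM final, an EC50 level) for 5 h at 37 °C. CCF4 loading followed for 1 h at RT; 460/530 nm ratio gave %activity.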

Test [5] in a line: Stat Signaling Pathway (AID 446).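 Also: ME-180 cervical cancer cells given 40 pM IL-6 alongside compound; SIE-controlled beta-lactamase reporter measured as 460/530 nm FRET emission ratio; % is scaled to controls: 0 for no effect and ±100 for the full control effect.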 Particulars: ME-180 SIE beta-lactamase reporter, IL-6 stimulated, 5 h; at 7.69 µM (top of the series) unless noted. Summed up: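 Emission at 460 and 530 nm (excitation 405 nm) reports SIE-controlled beta-lactamase in ME-180 cells. Cells received compound with 40 pM IL-6 for 5 hrs at 37 C; data scaled between 300 pM IL-6 and 125 nM JAK-inhibitor controls.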

The target in test [6] is Glucocorticoid receptor (Homo sapiens) (UniProt P04150). Description: GR-EFC Redistribution (AID 451; calls by dose curve; also: potency is read from the fitted curve at half-maximal effect). The note with it: CHO-K1 GR-EFC translocation, beta-gal luminescence, 2 h. Summed up:
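CHO-K1 cells stably expressing nuclear-localized β-gal enzyme acceptor and GR fused C-terminally to the enzyme donor fragment; ligand-driven nuclear translocation restores β-gal by complementation. Compounds titrated up to 46 uM final, 2 h at 37 °C; luminescence read.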

Test [7] addresses Mitogen-activated protein kinase 10 (Mus musculus) (UniProt Q61831). Description: JNK3 AlphaScreen Assay (AID 530).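 Also: kinase came from lysate of stimulated human HepG2 cells; % is scaled to controls: 0 for no effect and ±100 for the full control effect.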 The note with it: JNK3 lysate, c-Jun phosphorylation; series mostly up to 57.1 µM. The method, boiled down: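 Phosphorylation of biotinylated GST-cJun(1-79) at Ser73 is measured by AlphaScreen proximity luminescence. Enzyme is JNK3 in HepG2 lysates activated with interleukin-1beta and tumor necrosis factor alpha; ATP is 10 uM final.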
(Alpha assays give light when donor and acceptor beads are brought close together.)

The target of test [8] is Cytochrome P450 3A4 (Homo sapiens) (UniProt P08684). Description: qHTS Assay for Activators of Cytochrome P450 3A4 (AID 885; active = well fitted curve in the direction sought with a large enough effect; an effect the other way counts as inactive or inconclusive; also: nearly all actives have a fitted effect of over 65% in size; also: potency is read from the fitted curve at half-maximal effect). Particulars: recombinant CYP3A4, Luciferin-PPXE luminescence, 60 min; series mostly up to 57.1 µM. Summed up:
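Activators are scored by enhanced luminescence from CYP3A4 conversion of luciferin-PPXE (25uM, equal to KM) to luciferin, after 60 min at RT with an NADPH-regenerating system.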
(In general: In qHTS, concentration-response curves come from the screen itself.)

Test [9] in a line: qHTS Assay for Identification of Small Molecule Agonists for Hypoxia Response Element Signaling Pathway (AID 914; active = well fitted activation curve with a large enough effect in the signal ratio, with a control signal flat, not every such curve was filed as active; the % refers to the signal ratio; also: % of control where 0% means no effect). Particulars: ME-180 (cervical carcinoma) HRE-bla reporter, beta-lactamase ratio, CoCl2, 17 h; activation: stronger effect = higher value. The method, boiled down: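 Positive modulation of EC50 CoCl2-induced hypoxia response element signaling is measured in ME-180 cells with a beta-lactamase reporter. Compounds are titrated, incubation runs 17 hours, and %Activity derives from the blue/green ratio.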

Test [10] is described as follows: Primary qHTS for small molecule stabilizers of the endoplasmic reticulum resident proteome: Secreted ER Calcium Modulated Protein (SERCaMP) assay (AID 1508630; active = well fitted curve in the direction sought with a large enough effect; an effect the other way counts as inactive or inconclusive; also: % is scaled to controls: 0 for no effect and ±100 for the full control effect). The note with it: SH-SY5Y GLuc-SERCaMP (Gaussia luciferase released on ER calcium loss) secretion, thapsigargin, luminescence; series mostly up to 38.4 µM. The method, boiled down: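 The SH-SY5Y reporter protocol was run at 3 concentrations up to 38.3 uM (primary) or 11 concentrations (follow-up): 16 h compound, 100 nM thapsigargin for 4 h, then extracellular luciferase luminescence.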

The target in test [11] is 3',5'-cyclic-AMP phosphodiesterase 4B (Homo sapiens) (UniProt Q07343). Description: qHTS Assay for Inhibitors of PDE-IV (AID 607; active = well fitted activation curve with a large enough effect in the main read-out, with a control signal flat, not every such curve was filed as active; also: % of control where 0% means no effect). Particulars: HEK293 ACTOne CNG channel cells, membrane potential fluorescence; series mostly up to 22.9 µM. The method, boiled down: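 The readout is membrane depolarisation from a cAMP-sensing CNG channel, detected with a potential dye at ex 535/em 590. Cells were HEK293-derived (endogenous PDE-IV) at 1000 cells/well, titrated up to 22.9 uM final.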
Chain of 3',5'-cyclic-AMP phosphodiesterase 4B (Homo sapiens) (Q07343 whole entry, looked up): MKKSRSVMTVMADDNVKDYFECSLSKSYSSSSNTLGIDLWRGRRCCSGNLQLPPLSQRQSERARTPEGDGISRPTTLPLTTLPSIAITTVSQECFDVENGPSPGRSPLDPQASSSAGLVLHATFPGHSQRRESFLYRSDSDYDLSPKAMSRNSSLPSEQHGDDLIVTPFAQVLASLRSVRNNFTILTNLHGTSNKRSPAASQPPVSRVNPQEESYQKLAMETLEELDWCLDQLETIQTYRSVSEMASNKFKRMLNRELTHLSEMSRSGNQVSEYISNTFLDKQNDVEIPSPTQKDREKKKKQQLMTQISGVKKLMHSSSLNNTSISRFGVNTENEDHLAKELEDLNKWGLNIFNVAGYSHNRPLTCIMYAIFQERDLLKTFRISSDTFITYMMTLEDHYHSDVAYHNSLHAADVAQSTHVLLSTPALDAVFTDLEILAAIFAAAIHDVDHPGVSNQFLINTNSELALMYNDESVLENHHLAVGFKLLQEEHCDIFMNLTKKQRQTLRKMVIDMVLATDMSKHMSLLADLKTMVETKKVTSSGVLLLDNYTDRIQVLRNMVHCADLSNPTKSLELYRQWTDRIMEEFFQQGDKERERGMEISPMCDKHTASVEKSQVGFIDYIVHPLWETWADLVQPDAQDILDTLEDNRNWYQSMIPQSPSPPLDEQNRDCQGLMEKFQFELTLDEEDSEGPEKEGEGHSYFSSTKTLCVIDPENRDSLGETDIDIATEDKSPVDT

Test [12] addresses Cytochrome P450 2D6 (Homo sapiens) (UniProt P10635). Description: qHTS Assay for Inhibitors and Substrates of Cytochrome P450 2D6 (AID 891; active = well fitted curve in the direction sought with a large enough effect; an effect the other way counts as inactive or inconclusive; also: potency is read from the fitted curve at half-maximal effect; nearly all actives have a fitted effect of over 60% in size). The note with it: recombinant CYP2D6, luciferin-ME EGE luminescence; series mostly up to 57.1 µM. Summed up: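 Luminescent read-out of luciferin formed by 5 nM human CYP2D6 demethylating 30 uM Luciferin-ME EGE (Km level) over 60 min at room temperature after NADPH regeneration addition. Data normalized to full inhibition by 1.43 uM quinidine.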

For test [13], the target named is Cytochrome P450 3A4 (Homo sapiens) (UniProt P08684). Description: qHTS Assay for Inhibitors and Substrates of Cytochrome P450 3A4 (AID 884; active = well fitted curve in the direction sought with a large enough effect; an effect the other way counts as inactive or inconclusive; also: nearly all actives have a fitted effect of over 50% in size; also: potency is read from the fitted curve at half-maximal effect). Particulars: recombinant CYP3A4, Luciferin-PPXE luminescence; series mostly up to 57.1 µM. The method, boiled down:
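Luminescent readout of luciferin produced by CYP3A4 (20 nM) dealkylation of Luciferin-PPXE, 25 uM (its KM). NADPH-driven reaction ran 60 min at RT after 10 min compound preincubation; data scaled to 57 uM ketoconazole as 100% inhibition.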

In test [14] the target is Cytochrome P450 2C9 (Homo sapiens) (UniProt P11712). Kind of test: qHTS Assay for Inhibitors and Substrates of Cytochrome P450 2C9 (AID 883; active = well fitted curve in the direction sought with a large enough effect; an effect the other way counts as inactive or inconclusive; also: potency is read from the fitted curve at half-maximal effect; nearly all actives have a fitted effect of over 60% in size). Particulars: recombinant CYP2C9, luciferin-H luminescence, 60 min; series mostly up to 57.1 µM. The method, boiled down: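 A luminogenic readout tracked human CYP2C9 (10nM) converting deoxyluciferin (100uM, at KM) in 25mM KPO4 during 60 min at 37C with regenerated NADPH. Values normalized to 57uM sulphaphenazole as complete inhibition.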
Chain of Cytochrome P450 2C9 (Homo sapiens) (P11712 whole entry, looked up): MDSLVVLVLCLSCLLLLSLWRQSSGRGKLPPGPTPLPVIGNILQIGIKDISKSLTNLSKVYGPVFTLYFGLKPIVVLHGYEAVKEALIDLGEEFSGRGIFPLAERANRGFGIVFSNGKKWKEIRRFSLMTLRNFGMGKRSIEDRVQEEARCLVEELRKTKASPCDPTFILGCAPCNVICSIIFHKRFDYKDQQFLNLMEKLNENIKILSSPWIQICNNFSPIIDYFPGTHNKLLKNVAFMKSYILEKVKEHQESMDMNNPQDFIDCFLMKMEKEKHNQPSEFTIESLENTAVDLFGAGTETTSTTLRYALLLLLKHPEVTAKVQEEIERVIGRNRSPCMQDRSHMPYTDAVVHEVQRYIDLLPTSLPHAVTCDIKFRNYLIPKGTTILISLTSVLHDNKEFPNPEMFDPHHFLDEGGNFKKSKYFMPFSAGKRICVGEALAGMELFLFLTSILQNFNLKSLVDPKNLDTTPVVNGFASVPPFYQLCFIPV

Chain of Lysosomal acid glucosylceramidase (Homo sapiens) (P04062 whole entry, looked up): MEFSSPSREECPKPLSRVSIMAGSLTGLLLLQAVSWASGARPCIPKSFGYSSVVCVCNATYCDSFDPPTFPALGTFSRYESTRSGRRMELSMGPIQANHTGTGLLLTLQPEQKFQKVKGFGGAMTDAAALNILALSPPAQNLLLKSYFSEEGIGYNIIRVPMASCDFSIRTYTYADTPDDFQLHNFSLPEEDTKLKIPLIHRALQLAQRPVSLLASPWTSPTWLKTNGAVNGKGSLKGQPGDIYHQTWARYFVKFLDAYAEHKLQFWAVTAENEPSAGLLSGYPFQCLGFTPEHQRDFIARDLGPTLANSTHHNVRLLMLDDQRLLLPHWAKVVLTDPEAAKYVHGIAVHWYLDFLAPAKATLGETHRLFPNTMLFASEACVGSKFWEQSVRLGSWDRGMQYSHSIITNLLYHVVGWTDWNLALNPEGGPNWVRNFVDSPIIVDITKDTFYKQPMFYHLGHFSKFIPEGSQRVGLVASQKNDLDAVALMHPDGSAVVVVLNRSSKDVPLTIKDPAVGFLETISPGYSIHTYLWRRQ
Chain of Cytochrome P450 2D6 (Homo sapiens) (P10635 whole entry, looked up): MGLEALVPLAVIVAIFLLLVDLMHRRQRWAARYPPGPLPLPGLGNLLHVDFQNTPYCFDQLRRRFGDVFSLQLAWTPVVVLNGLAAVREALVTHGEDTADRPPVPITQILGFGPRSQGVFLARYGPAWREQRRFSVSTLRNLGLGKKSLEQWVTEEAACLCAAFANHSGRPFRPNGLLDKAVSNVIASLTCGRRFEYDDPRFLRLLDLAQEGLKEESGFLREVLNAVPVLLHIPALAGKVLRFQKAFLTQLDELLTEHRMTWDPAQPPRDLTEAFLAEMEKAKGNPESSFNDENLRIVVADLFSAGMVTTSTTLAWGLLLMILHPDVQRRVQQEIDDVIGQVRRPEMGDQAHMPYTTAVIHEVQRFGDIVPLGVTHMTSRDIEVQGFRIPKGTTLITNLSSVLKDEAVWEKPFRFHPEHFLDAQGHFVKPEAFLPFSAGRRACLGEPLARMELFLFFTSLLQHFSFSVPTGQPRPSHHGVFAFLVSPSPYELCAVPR
Chain of Glucocorticoid receptor (Homo sapiens) (P04150 whole entry, looked up, the tested form may be a part): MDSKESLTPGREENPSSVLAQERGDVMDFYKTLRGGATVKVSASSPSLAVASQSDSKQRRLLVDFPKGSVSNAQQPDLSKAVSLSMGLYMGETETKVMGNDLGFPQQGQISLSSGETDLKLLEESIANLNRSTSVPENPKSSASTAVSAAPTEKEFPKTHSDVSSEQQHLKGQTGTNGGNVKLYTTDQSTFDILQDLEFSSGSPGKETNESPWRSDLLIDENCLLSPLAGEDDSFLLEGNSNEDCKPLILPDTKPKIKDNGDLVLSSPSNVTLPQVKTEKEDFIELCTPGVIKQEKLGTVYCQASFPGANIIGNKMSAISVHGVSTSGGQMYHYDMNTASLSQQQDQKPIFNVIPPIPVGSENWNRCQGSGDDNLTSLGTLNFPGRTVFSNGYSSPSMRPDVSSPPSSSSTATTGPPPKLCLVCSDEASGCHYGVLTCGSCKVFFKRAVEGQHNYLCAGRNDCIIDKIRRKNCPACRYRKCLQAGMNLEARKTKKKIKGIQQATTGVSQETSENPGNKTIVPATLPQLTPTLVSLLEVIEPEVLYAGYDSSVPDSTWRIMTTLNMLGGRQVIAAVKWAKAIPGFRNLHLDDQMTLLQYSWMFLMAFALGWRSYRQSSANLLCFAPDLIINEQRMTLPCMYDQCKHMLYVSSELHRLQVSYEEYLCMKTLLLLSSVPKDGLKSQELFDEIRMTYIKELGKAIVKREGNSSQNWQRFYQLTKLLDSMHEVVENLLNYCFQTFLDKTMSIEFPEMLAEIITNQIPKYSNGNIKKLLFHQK
Chain of Cytochrome P450 1A2 (Homo sapiens) (P05177 whole entry, looked up): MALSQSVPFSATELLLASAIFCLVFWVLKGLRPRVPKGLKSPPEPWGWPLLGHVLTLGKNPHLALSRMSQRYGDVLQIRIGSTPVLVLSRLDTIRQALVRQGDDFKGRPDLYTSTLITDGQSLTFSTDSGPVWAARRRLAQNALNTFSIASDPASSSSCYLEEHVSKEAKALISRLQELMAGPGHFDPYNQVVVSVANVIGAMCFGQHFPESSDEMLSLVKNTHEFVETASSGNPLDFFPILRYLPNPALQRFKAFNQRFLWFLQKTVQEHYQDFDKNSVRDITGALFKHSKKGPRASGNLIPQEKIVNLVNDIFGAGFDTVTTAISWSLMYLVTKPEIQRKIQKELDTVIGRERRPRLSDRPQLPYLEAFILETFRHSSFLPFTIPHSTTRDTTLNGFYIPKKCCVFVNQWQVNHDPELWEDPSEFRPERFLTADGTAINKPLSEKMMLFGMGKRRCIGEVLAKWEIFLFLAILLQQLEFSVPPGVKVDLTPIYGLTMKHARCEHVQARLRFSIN
Chain of Cytochrome P450 3A4 (Homo sapiens) (P08684 whole entry, looked up): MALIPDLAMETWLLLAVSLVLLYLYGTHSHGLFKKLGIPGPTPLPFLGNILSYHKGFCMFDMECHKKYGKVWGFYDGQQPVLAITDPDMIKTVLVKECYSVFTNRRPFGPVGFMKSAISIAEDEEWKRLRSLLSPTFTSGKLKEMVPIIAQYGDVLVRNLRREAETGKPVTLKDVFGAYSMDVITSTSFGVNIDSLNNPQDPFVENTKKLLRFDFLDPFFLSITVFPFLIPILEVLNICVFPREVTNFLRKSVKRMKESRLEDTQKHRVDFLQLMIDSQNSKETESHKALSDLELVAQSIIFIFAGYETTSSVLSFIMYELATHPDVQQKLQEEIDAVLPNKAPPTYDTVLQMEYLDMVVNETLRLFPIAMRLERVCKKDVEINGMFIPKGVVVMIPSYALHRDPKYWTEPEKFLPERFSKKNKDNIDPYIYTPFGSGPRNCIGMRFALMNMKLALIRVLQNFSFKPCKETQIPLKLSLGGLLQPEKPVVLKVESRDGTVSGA

Regarding `N#Cc1cccc(NC(=O)N2CCCC3(CCN(C(=O)c4cnccn4)CC3)C2)c1`, the Potency in [1] was greater than 11.4 µM; in test [3] it was 20 µM (active); in test [6] it was greater than 46 µM. For the same compound, the activity change, negative = inhibition was -1.03% in test [2] and -9.23% in test [4]. In test [5], the activity, negative = inhibition is 0.635%. Further, the Potency result in test [7] and in test [8] was “inactive” in each case. In test [9], the activation was 0.071%. The result in [10] was inactive.
`O=S(=O)(c1ccccc1)N1CCC2(CC1)CN(Cc1ccccc1)C2`: the Potency in test [1] was greater than 11.4 µM; in test [6] it was greater than 46 µM; in [12], 0.158 µM (active). Besides, in test [2], the activity change, negative = inhibition is 7.31%. The Potency result in test [3], in test [7] and in [11] was “inactive” each time. The activity, negative = inhibition in [5] was 2.83%. Further, the outcome in [10] was inactive.
Turning to `O=C(Oc1ccccc1)N1CCC2(CCCN(c3ccc(-c4ccccc4)cc3)C2)CC1`, the results for the Potency in test [1] and in test [6] were greater than 11.4 µM and greater than 46 µM, respectively. Moreover, in test [2], the activity change, negative = inhibition was 27%. Also, the Potency result in test [3], in test [7], in [11] and in test [8] was “inactive” in each case. Moreover, in [5], the activity, negative = inhibition was 6.94%. The outcome in test [10] was inactive.
On to `O=C(c1ccncc1)N1CCC2(CCCN(Cc3ccccc3)C2)CC1`, for which the Potency in test [1] was greater than 11.4 µM; in [6], greater than 46 µM. Moreover, the activity change, negative = inhibition in test [2] was -9.7%. Also, the Potency result in test [3], in [7], in test [11] and in test [8] was “inactive” in each case. Besides, the activity, negative = inhibition in [5] is -8.26%. In addition, the result in test [10] was inactive.
On to `O=C(c1ccco1)N1CCC2(CCCN(Cc3ccncc3)C2)CC1`, for which the Potency in [1] was greater than 11.4 µM; in test [3] it was 15.8 µM (active); in test [6], greater than 46 µM; in [13], 5.01 µM (active); in test [12] it was 3.16 µM (active). Moreover, the activity change, negative = inhibition in test [2] was -1.32%. Further, in [5], the activity, negative = inhibition was -14.4%. In addition, the Potency entry in test [7], in [11] and in test [8] was “inactive” in each case. The outcome in [10] was inactive.
As for `N#Cc1ccc(CN2CCCC3(CCN(S(=O)(=O)c4ccccc4)CC3)C2)cc1`, the Potency in test [1] was greater than 11.4 µM; in test [6] it was greater than 46 µM; in test [13], 3.16 µM (active); in test [12], 0.631 µM (active). Moreover, the activity change, negative = inhibition in test [2] was -11.3%. Further, the Potency result in [3], in test [7], in test [11] and in [8] was “inactive” throughout. Further, the activity, negative = inhibition in test [5] is -1.86%. Besides, in test [10], the result was inactive.
Regarding `COC(=O)N1CCC2(CC1)CCN(c1ccccn1)CC2`, the Potency was greater than 11.4 µM in test [1], greater than 46 µM in test [6] and 20 µM (active) in test [8]. In addition, in test [2], the activity change, negative = inhibition was -8.66%. Also, the Potency result in test [3], in test [7], in [11] and in test [13] was “inactive” in each case. Besides, the activity, negative = inhibition in test [5] was -8.24%. Besides, the result in [10] was inactive.
As to `O=C(c1cccc(F)c1)N1CCC2(CCCN(Cc3ccncc3)C2)CC1`, the Potency in test [1] is greater than 11.4 µM; in test [3], 15.8 µM (active); in test [6], greater than 46 µM; in [14], 0.631 µM (active); in test [12], 7.94 µM (active). Besides, in [2], the activity change, negative = inhibition was -4.41%. In addition, the activity, negative = inhibition in test [5] was -4.85%. Also, the Potency result in test [7], in test [11] and in test [8] was “inactive” throughout. Further, the result in test [10] was inactive.
